Test results taken from PMC4552634, “A New Set of Chemical Starting Points with Plasmodium falciparum Transmission-Blocking Potential for Antimalarial Drug Discovery” (PLoS ONE, 2015).
The whole screen tested about 13,000 compounds, of which about 3,200 (25%) showed an effect of 50% or more. This is one part of the list.

Each molecule was assayed on P. falciparum stage V gametocytes. Settings: 48 h, 5 µM; inhibitor.
Design: BacTiter-Glo ATP luminescence viability of purified stage V gametocytes in 384-well plates, per cent inhibition versus DMSO
For `CC(C)Nc1nc(NCCc2cnc[nH]2)nc(NCc2ccc(Cl)c(Cl)c2)n1` [TCMDC-139747], the “% Inhibition” value was 6.944%.
With `Cc1cc(F)ccc1-c1nc(NCC(O)CNCCc2ccccc2)nc2c1ccc(=O)n2-c1c(F)cccc1F` (stereo not shown) [TCMDC-141784] the “% Inhibition” value was 98.89%.
In the case of `O=C(NCC1CCC(C(=O)NCc2cccc3ccccc23)CC1)c1ccc(O)c(-c2ccc(Cl)c(Cl)c2)c1` (stereo not shown) [TCMDC-140895], the “% Inhibition” value is reported as -0.9635%.
In the case of `CC(C)(C)c1ccc2nc(-c3ccc(/C=C/C(=O)NCc4cccc(C(F)(F)F)c4)cc3)[nH]c2c1` [TCMDC-140458], the “% Inhibition” value is reported as -22.76%.
For `COc1cc(Cl)c(C)cc1-n1cc(C(=O)c2cc(Br)ccc2O)cc(C#N)c1=O` [TCMDC-123630], the “% Inhibition” value was -51.04%.
`Cc1cccc2nc(-c3ccc(-c4ccc(CN5CCC(C(N)=O)CC5)cc4)s3)[nH]c12.O=C(O)C(F)(F)F` [TCMDC-132695] was tested, and the “% Inhibition” value was 10.69%.
`CN1CCN(CCCN(Cc2cccc(-c3cccc(CNCc4ccc5c(c4)OCO5)c3)c2)C(=O)CCC2CCCC2)CC1` [TCMDC-140556] was tested, and the “% Inhibition” value was 67.58%.
For `CCCNCc1ccc(-c2ccc(CN(CCOC)C(=O)CCCOCc3ccccc3)cc2)nc1` [TCMDC-141543], the “% Inhibition” value was 33.78%.
`Cc1cccc2nc(-c3ccc(-c4cccc(CN5CCCC(O)C5)c4)s3)[nH]c12.O=C(O)C(F)(F)F` (stereo not drawn) [TCMDC-133834] was tested, and the “% Inhibition” value was -3.04%.
In the case of `CN(c1cc(NC(=O)c2cccs2)ccn1)C1CCN(Cc2cccc(C#N)c2)CC1` [TCMDC-134970], the “% Inhibition” value is reported as 39.85%.
With `O=C1OC2(CN1CC1CCN(Cc3ccc(-n4ccnc4)cc3)C1)c1ccccc1-c1ccccc12` (stereo not shown) [TCMDC-136314] the “% Inhibition” value was 22.25%.
With `O=C(Nc1cccc(-c2cccc(F)c2)c1)C1CCN(Cc2ccc(O)cc2)CC1` [TCMDC-124688] the “% Inhibition” value was 48.55%.
In the case of `CC(Sc1n[nH]c(-c2cccs2)n1)C(=O)c1c[nH]c2ccccc12` (stereo not shown) [TCMDC-125010], the “% Inhibition” value is reported as 53.42%.
In the case of `Oc1cc(Nc2ccnc3cc(-c4ccc(CN5CCCCC5)o4)ccc23)c(Cl)cc1F` [TCMDC-138485], the “% Inhibition” value is reported as 11.9%.
In the case of `Cc1ccc(-n2cc(CNCC3CCN(CCO)CC3)c(-c3ccc(F)cc3)n2)cc1` [TCMDC-124689], the “% Inhibition” value is reported as 28.13%.
In the case of `Oc1ccccc1CCNCC1CCc2ccccc2C1` (stereo not shown) [TCMDC-138024], the “% Inhibition” value is reported as -11.67%.
For `CCNc1cc(C(=O)N[C@@H](Cc2ccccc2)[C@H](O)CNC2C3CC4CC(C3)CC2C4)cc(N2CCCCS2(=O)=O)c1` (stereo partly drawn) [TCMDC-135424], the “% Inhibition” value was 38.6%.
`C[C@H](NC(=O)c1c(CN2CCC(N3CCCCC3)CC2)c(-c2ccccc2)nc2cc(O)ccc12)C1CCCCC1` [TCMDC-140408] was tested, and the “% Inhibition” value was 25.99%.
With `O=[N+]([O-])c1cc(/C=N/Nc2nc3nonc3nc2Nc2ccc(F)cc2)c(Cl)cc1Cl` [TCMDC-124221] the “% Inhibition” value was -26.03%.
In the case of `O=C(/C=C/c1ccc(Cl)c(Cl)c1)NCCCCCN1CCC(C(=O)Nc2ccc(Cl)cc2)CC1` [TCMDC-136116], the “% Inhibition” value is reported as -21.25%.
With `CCCC(=O)Nc1ccc(OCCCCN(CC(C)(C)C)c2ccc(C#N)c(C(F)(F)F)c2)cc1` [TCMDC-132784] the “% Inhibition” value was -2.311%.
For `CCCCCCN(C(=O)OCc1ccccc1)C1CCN(C(=O)OC(C)(C)C)CC1C(=O)OCC` (stereo not shown) [TCMDC-140339], the “% Inhibition” value was 26.28%.
In the case of `O=C(Nc1cc(C(F)(F)F)ccc1N1CCOCC1)C(Cl)(Cl)Cl` [TCMDC-123707], the “% Inhibition” value is reported as 15.78%.
In the case of `O=C(Nc1cccc(C(F)(F)F)c1)NC1CCN(c2ccnc3cc(Cl)ccc23)CC1` [TCMDC-133567], the “% Inhibition” value is reported as -12.77%.
`CC(C)CNCc1cccc(-c2cccc(CN(C(=O)NC3CCCCC3)C3CCN(Cc4ccccc4)CC3)c2)c1` [TCMDC-140627] was tested, and the “% Inhibition” value was 95.46%.
With `COc1ccc(-c2cnc3ccc(NCCCO)nn23)cc1OC` [TCMDC-136683] the “% Inhibition” value was 53.42%.
In the case of `Cc1ccc(Nc2nc(N)c3ccccc3n2)cc1.Cl` [TCMDC-123638], the “% Inhibition” value is reported as 30.09%.
For `CCC(CN1C(=O)C(c2ccccc2)(c2ccccc2)N=C1N)c1ccccc1` (stereo not shown) [TCMDC-136879], the “% Inhibition” value was 66.04%.
In the case of `c1ccc(C(OCCC2CCN(Cc3cccnc3)CC2)c2ccccc2)cc1` [TCMDC-136045], the “% Inhibition” value is reported as 0.3767%.
For `Cc1cnc(NCC2CCCCC2)nc1NCC(=O)Nc1ccccc1` [TCMDC-134753], the “% Inhibition” value was -41.32%.
In the case of `CCc1ccc(S(=O)(=O)Nc2ccc(CCN(C)C3CCN(C)CC3)cc2)cc1` [TCMDC-134082], the “% Inhibition” value is reported as 40.08%.
With `Cc1cc(N(C)CCCN(C)C)nc(Nc2ccc(Br)cc2)n1` [TCMDC-136888] the “% Inhibition” value was 36.7%.
`Oc1ccccc1CN1CCN(C(c2ccccc2)c2ccccc2)CC1` [TCMDC-124458] was tested, and the “% Inhibition” value was 18.52%.
For `COc1cc(NC(=O)/C=C/c2ccccc2Cl)cc(OCCN2CCC(O)(c3ccccc3)CC2)c1` [TCMDC-140934], the “% Inhibition” value was -1.317%.
For `CC(C)CCN1CCC(Oc2ccc(NC(=O)c3ccco3)cc2Cl)CC1` [TCMDC-133976], the “% Inhibition” value was 100.7%.
With `O=c1cc(NCCCNCc2ccc(Cl)c(Cl)c2)[nH]c2ccc(C(F)(F)F)cc12` [TCMDC-139407] the “% Inhibition” value was 4.234%.
In the case of `O=C(NC1CCN(Cc2ccccc2O)C1)c1cccc(C(F)(F)F)c1` (stereo not shown) [TCMDC-141744], the “% Inhibition” value is reported as -4.979%.
`Cc1ccc(C2CC(c3cccs3)=NN2C(=O)c2ccc(Br)o2)cc1` (stereo not shown) [TCMDC-125610] was tested, and the “% Inhibition” value was 12.81%.
With `COC(=O)c1ccc(CCCNCC(O)c2cccc(C(F)(F)F)c2)cc1` (stereo not shown) [TCMDC-131462] the “% Inhibition” value was 1.956%.
For `O=c1cc(NCC2(CNCc3cn(Cc4ccccc4)c4ccccc34)CCCCC2)[nH]c2ccccc12` [TCMDC-140540], the “% Inhibition” value was -59.9%.
`Cc1cc(N[C@@H](Cc2ccccc2)C(=O)NCc2cccc(F)c2)nc(NCCOc2ccccc2)n1` [TCMDC-134756] was tested, and the “% Inhibition” value was 40.03%.
`Cn1cc(C2CCN(CCCCNC(=O)c3sc(-c4ccc(C(F)(F)F)cc4)nc3CO)CC2)c2ccccc21` [TCMDC-138778] was tested, and the “% Inhibition” value was -59.88%.
For `CCc1ccc(CNCC(CCNc2cc(=O)c3ccccc3[nH]2)NCc2cc(Br)cc(Br)c2)o1` (stereo not shown) [TCMDC-140346], the “% Inhibition” value was 67.8%.
`O=C(/C=C/c1ccc(Cl)c(Cl)c1)NCCCCCN1CCC(NC(=O)c2ccc([N+](=O)[O-])cc2)CC1` [TCMDC-135843] was tested, and the “% Inhibition” value was 15.45%.
For `COc1c(C2CCN(CCCCNC(=O)c3ccc(-c4ccc(Cl)cc4)cc3)CC2)ccc2c1C(C)(C)CCC2(C)C` [TCMDC-135482], the “% Inhibition” value was 91.33%.
In the case of `O=C(c1ccccc1)N1CCC(CN2CCOC(c3ccccc3)(c3ccccc3)C2)CC1` [TCMDC-136346], the “% Inhibition” value is reported as 86.1%.
With `O=C(C=Cc1ccc(F)cc1)NC1CCC(CCN2CCc3ccc(-c4cnccn4)cc3CC2)CC1` (stereo not shown) [TCMDC-140328] the “% Inhibition” value was 0.8671%.
`CCCc1cn2c3c(cc(C(=O)N[C@@H](Cc4ccccc4)[C@H](O)CNC4CCOCC4)cc13)N(CC)S(=O)(=O)CC2` [TCMDC-135774] was tested, and the “% Inhibition” value was 46.67%.
In the case of `Nc1nc(N)c2c(ccc3[nH]c(-c4ccccc4Cl)nc32)n1` [TCMDC-137840], the “% Inhibition” value is reported as 117.2%.
